Screening results deposited in PubChem BioAssay by National Center for Advancing Translational Sciences (NCATS).
Only some compounds are listed: those with a hit (about 2.4% of all), similar ones and a draw of the others.
D2 PAM-1: human D2 receptor positive allosteric modulation; P14416; DiscoveRx D2 beta-arrestin cells, luminescence, 90 min; 100% = 57 uM dopamine signal; potentiation, % (test concentration not listed); 0.23% of 360,000 active; AID 624464; in the data active means potentiation above about 50%; inconclusive means mostly about 30% to 49%
Target sequence (P14416 whole entry, looked up): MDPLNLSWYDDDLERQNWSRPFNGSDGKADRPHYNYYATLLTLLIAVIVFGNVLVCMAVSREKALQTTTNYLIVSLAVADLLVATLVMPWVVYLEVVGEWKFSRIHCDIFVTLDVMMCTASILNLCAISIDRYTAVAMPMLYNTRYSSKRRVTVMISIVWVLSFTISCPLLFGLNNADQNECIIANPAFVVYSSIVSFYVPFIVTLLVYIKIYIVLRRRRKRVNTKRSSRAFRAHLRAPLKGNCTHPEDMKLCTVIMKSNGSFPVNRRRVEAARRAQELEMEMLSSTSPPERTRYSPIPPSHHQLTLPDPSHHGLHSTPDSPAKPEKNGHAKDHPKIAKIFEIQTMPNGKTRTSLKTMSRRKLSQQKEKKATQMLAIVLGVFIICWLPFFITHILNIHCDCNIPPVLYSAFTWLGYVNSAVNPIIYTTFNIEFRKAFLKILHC
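PathHunter D2 cells, attached overnight at 37 deg C, received compound in DMSO plus dopamine at EC20 (50 nM final) for 90 min at 37 deg C. Beta-arrestin recruitment was read as luminescence after 1 h with detection reagent at ambient temperature.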
D2 ag-1: activates the human D2 dopamine receptor; P14416; HEK293 T-REx D2 cells, calcium flux agonist mode; activation, % at 2 µM; 0.53% of 340,000 active; AID 485358;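 active means activation over 3 SD above normal in the single-dose calcium agonist read, cut at about 30% in these data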; further: 0% is about no effect
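Calcium-flux readout, 1 cycle/sec over 180 s following compound pin transfer, in inducible HEK293 Trex D2 cells (force-coupled); dopamine controls included. Positive calcium responses during this window marked compounds as potential agonists.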
D2 PAM-2: positively modulates the human D2 dopamine receptor allosterically; AID 485347; HEK293 T-REx D2, calcium flux, EC20 dopamine potentiation; 0.34% of 340,000 active; P14416; potentiation, % at 10 µM;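 active means potentiation over 3 SD above the plate norm, cut at about 30% in these data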; further: 0% is about no effect
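Primary screen. Calcium kinetics in induced HEK293 T-REx D2 cells: compound pre-addition 180 s, EC20 dopamine, 180 s more.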
D2 antagonist: D2 dopamine receptor (human) antagonism | 2% of 340,000 active | inhibition, % at 10 µM | P14416 | AID 485344 | HEK293 TREx D2 cells, calcium flux, dopamine EC80; in the data active means inhibition above about 30%; inactive means below that, where a call was filed; further: 0% is about no effect
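HEK293 T-REx D2 cells, tet-induced, calcium dye no-wash. Cpd pintool add, 180 s kinetic, then EC80 DA, 180 s kinetic. Ca flux read.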
D2 ag-2: activates the human D2 dopamine receptor; activation, % (test concentration not listed); P14416; AID 624465; 0.084% of 360,000 active; DiscoveRx PathHunter D2 beta-arrestin, luminescence, 90 min; 100% = 57 uM dopamine signal; in the data active means activation above about 40%; inconclusive means between about 15% and that limit
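DiscoveRx PathHunter D2 beta-arrestin cells (2,100/well) attached overnight, then compound-stimulated 90 min at 37 C in HBSS/10 mM HEPES/0.1% Tween-20 buffer; beta-galactosidase complementation read by luminescence after 1 h at ambient temperature. Dopamine 57 uM final (EC100) as control.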
Starred values were filed as active, the others as inactive; ? = inconclusive; . = no result shown.

SMILES | D2 PAM-1 | D2 ag-1 | D2 PAM-2 | D2 antagonist | D2 ag-2
CCC(CC)C(=O)N1c2ccccc2C(C)(c2ccccc2)CC1(C)C (configuration not stated) | . | . | -1 | . | .
CC(C)C(=O)NC(C)C(c1cccs1)N1CCOCC1 (configuration not stated) | 7 | 0 | 10 | -13 | -3
O=C(NC1=NCCS1)c1cccc(S(=O)(=O)N2CCOCC2)c1 | -4 | 0 | -8 | 34* | 0
FC(F)(F)c1ccc(Cl)c(N/N=C/c2ccc(N3CCOCC3)s2)c1 | 72* | . | . | . | ?
CC(C)c1nc(SCC(=O)Nc2nccs2)c2ccccc2n1 | -5 | 0 | -28 | -5 | -3
CN1Cc2cccc3c2C(Cc2ccccc2S3)C1 (configuration not stated) | -34 | 1 | -25 | 48* | -2
Clc1ccc(OCCCN2CCc3ccccc3C2)c(Br)c1 | -68 | -1 | -24 | 64* | -3
CCCCc1ccc(NC(=O)C2(C)Cc3ccccc3C(=O)O2)cc1 (configuration not stated) | . | 1 | 3 | . | .
COc1ccc(C(=O)[C@H]2[C@H]3C(=O)N(c4ccccc4)C(=O)[C@H]3C3C=CC=NN32)cc1 (some centres not stated) | -3 | 0 | -4 | 43* | -3
CCCS(=O)(=O)N1CCC(C(=O)N2CCC(Cc3ccccc3)CC2)CC1 | -8 | 1 | 7 | -8 | -4
CCOC(=O)Cc1c(C)nc2c(-c3ccc(Cl)cc3)c(C(F)(F)F)nn2c1C | . | 1 | -7 | . | .
Cc1ccc(S(=O)(=O)N2CCCc3cc(NS(=O)(=O)c4cc(F)ccc4F)ccc32)cc1 | . | -2 | 11 | . | .
Cc1cc2c(cc1S(=O)(=O)CCC(=O)N1CCN(c3ccccc3)CC1)OCC(=O)N2 | . | 0 | 4 | . | .
COc1ccc([N+](=O)[O-])cc1NC(=O)C(C)OC(=O)CSC(C)C(=O)Nc1cc(C)on1 (configuration not stated) | -24 | 0 | 8 | 36* | -7
CC(C)(O[C@@H]1O[C@H](CO)[C@@H](O)[C@H](O)[C@H]1O)[C@H]1Cc2cc3ccc(=O)oc3cc2O1 | -5 | 1 | -7 | -10 | -4
CN(C)CC/C=C1/c2ccccc2CS(=O)(=O)c2ccccc21 | -3 | . | . | . | 3
CC[n+]1c(/C=C/N(C)c2ccccc2)oc2ccc(Cl)cc21 | 59* | -2 | 12 | -10 | ?
COc1ccc(OC)c(NC(=O)C(=O)NNC(=O)c2cccs2)c1 | 5 | 0 | 20 | 38* | 0
COc1cccc(C(=O)NCC(=O)N2CCC3(CC2)NCCc2[nH]cnc23)c1OC | -3 | 0 | 4 | 30* | -1
O=C(CCCCCn1c(=S)[nH]c2ccc(N3CCOCC3)cc2c1=O)NCc1ccccc1 | 0 | -1 | -1 | 17 | -8
CCc1ccc(S(=O)(=O)Nc2nccs2)cc1 | -7 | 0 | 38* | 11 | 4
NS(=O)(=O)c1ccc(CCNC(=O)COC(=O)CCN2C(=O)C3CC=CCC3C2=O)cc1 (configuration not stated) | -9 | 0 | 8 | -9 | 2
CC(C)CCNC(=O)CCn1c(=S)oc2ccccc21 | -7 | 0 | 44* | -2 | -5
O=C(CN1CCCC1)N1c2ccccc2Sc2ccc(Cl)cc21 | -6 | 0 | -6 | 10 | 4
C/C(=N\NC(=O)COc1ccccc1)c1ccc(O)cc1 | -17 | -2 | -8 | -18 | -3
SMILES | D2 PAM-1 | D2 ag-1 | D2 PAM-2 | D2 antagonist | D2 ag-2
CCOC(=O)c1c(C)cccc1OCC(N)=O | -18 | -1 | 64* | -2 | 0
CCCCOc1nnc(-c2ccc(OCC)cc2)c2ccccc12 | . | 0 | 0 | . | .
Cc1nnc(NC(=O)CSCc2cc(=O)c3cc(Cl)ccc3[nH]2)s1 | . | -1 | . | . | .
O=[N+]([O-])c1cccc(C2Nc3cccc4cccc(c34)N2)c1 | 105* | 0 | -3 | -6 | ?
O=C(CCc1ccc(O)c(O)c1)N/N=C/c1cc2c(cc1[N+](=O)[O-])OCO2 | 2 | 1 | -1 | -5 | ?
CCNC(=O)C1CCN(Cc2cc3ccccc3n2Cc2ccc(C)cc2)CC1 | . | 0 | -15 | . | .
CC(=O)c1ccc(NC(=O)C[n+]2cccc(C)c2)cc1 | -3 | 0 | 8 | 37* | -2
COc1ccc(NC(=O)c2cc3c(=O)n4ccccc4nc3n2C)cc1OC | 2 | 0 | 35* | -8 | 4
O=C(C1CCC1)N1CCc2cc(S(=O)(=O)NCCN3CCN(c4ccccc4F)CC3)ccc21 | -4 | 68* | -18 | 53* | ?
Cc1ccc(NC(=O)Cn2cnc3c(nnn3Cc3ccc(F)cc3)c2=O)cc1 | -3 | 0 | -2 | -27 | -6
COc1ccc(C(C)=O)cc1CC(=O)Nc1cccc(S(=O)(=O)N2CCOCC2)c1 | -1 | 0 | -11 | 33* | -2
Cc1cccc(C)c1NC(=O)CCSCCc1ccccn1 | . | 0 | 12 | . | .
O=c1[nH]c(C2CCN(S(=O)(=O)c3ccc(C(F)(F)F)cc3)CC2)nc2c1nnn2Cc1cccc(F)c1 | -13 | 1 | 0 | -12 | -2
CCOc1ccccc1OCCCn1c(-c2ccc(Cl)cc2)nc2ccccc2c1=O | . | 3 | -4 | . | .
O=C(Nc1cccs1)Nc1cccnc1Cl | 0 | -2 | -5 | 37* | -3
COc1ccc2ccccc2c1/C=N/NC(=O)c1cccc(Br)c1 | -42 | 0 | -14 | 10 | -4
CCc1cccc(NC(=O)C(Cc2ccccc2)NS(=O)(=O)c2ccc3c(c2)oc(=O)n3C)c1 (configuration not stated) | . | 0 | 4 | . | .
Cc1cccc(/C=N/NC(=O)c2cc3c(s2)-c2ccccc2CC3)c1 | 0 | 1 | 14 | 32* | 0
O=C(/C=C/c1ccco1)Nc1cc(Cl)ccc1C(=O)O | -18 | -2 | 8 | 34* | 0
COc1ccc(CCNC(=O)Cn2nc(C)n3c(cc4occc43)c2=O)cc1OC | . | . | 1 | . | .
CCOC(=O)C1CCCN(c2ncnc3c2nnn3C)C1 (configuration not stated) | . | -2 | -6 | . | .
COc1ccccc1N1CCN(CCCC(=O)c2ccc(F)cc2)CC1 | -35 | -1 | -24 | 70* | -3
CCOC(=O)Cc1c(C)nc2c(-c3ccccc3)c(-c3ccccc3)[nH]n2c1=O | -13 | -1 | 7 | 10 | -6
NC(=O)C1=C[C@H](c2ccc3c(c2)OCO3)C[C@H](OCc2ccc(CO)cc2)O1 | -8 | 0 | -7 | 33* | 1
Cc1c(C(=O)N2CCCC2)oc2c1-c1nn(CC(=O)NCCCN3CCCCC3)cc1CC2 | -30 | -1 | -6 | 37* | 1
